Consider nine molecules from PubChem BioAssay (NCI).

Some test systems named below: SR leukemia; RPMI-8226 leukemia; OVCAR-8 ovarian; OVCAR-5 ovarian; OVCAR-4 ovarian; SK-OV-3 ovarian; IGROV1 ovarian; OVCAR-3 ovarian; HS 578T breast; NCI/ADR-RES ovarian; T-47D breast; BT-549 breast; MDA-MB-435 melanoma; SW-620 colon; MCF7 breast; HCT-116 colon; HCC-2998 colon; KM12 colon.
Assay in all cases: NCI-60 one-dose screen, 48 h (100 = growth as untreated, 0 = no growth, -100 = all killed)
Holding throughout (conditions): 10 µM unless noted

Compounds without any hit were thinned out: in the full panel of roughly 83,000, 20% have a hit.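 Results are percent growth after 48 hours of single-concentration exposure. 100 means growth as in untreated cells, lower positive values show inhibition; negative values down to -100 show cell death.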 Unmarked numbers belong to inactive results. Activity calls are given as the source filed them. How the source made its calls: active means growth percent below 10; inactive means the rest.

As to `NNC(=S)N1N=C(c2cc3ccccc3o2)CC1c1c[nH]c2ccccc12` (configuration not stated), the growth was 27.2% in the experiment on SR leukemia; 28% in the experiment on RPMI-8226 leukemia; 38.8% with OVCAR-8 ovarian; 80.4% with OVCAR-5 ovarian; 28.6% in the experiment on OVCAR-4 ovarian; 86.2% in the experiment with SK-OV-3 ovarian. The growth with IGROV1 ovarian was 35.3%; in the experiment with OVCAR-3 ovarian, 20%; with HS 578T breast, 63.8%; in the experiment on NCI/ADR-RES ovarian, 30.7%; with T-47D breast, 40.3%; in the experiment on BT-549 breast, 32.2%. For the same molecule, the growth with MDA-MB-435 melanoma is 57.8%; with SW-620 colon, 43.8%; in the experiment with MCF7 breast, 20.7%; in the experiment on HCT-116 colon, 23.8%; in the experiment on HCC-2998 colon, 52%; in the experiment with KM12 colon it was 37.4%.

Take `COc1ccc(OC)c(Cn2cc3c(c2)-c2oncc2CC3)c1`: the growth in the experiment with SR leukemia is 22.7%; in the experiment with RPMI-8226 leukemia, 42.5%; in the experiment with OVCAR-8 ovarian, 55.5%; in the experiment with OVCAR-5 ovarian it was 58.1%; in the experiment with OVCAR-4 ovarian it was 69.1%; in the experiment with SK-OV-3 ovarian, 11.6%. Besides, the growth is 31.2% in the experiment with IGROV1 ovarian; -4.75% (active) with OVCAR-3 ovarian; 19.2% in the experiment on HS 578T breast; 1.37% (active) with NCI/ADR-RES ovarian; 36.1% with T-47D breast; 33.3% in the experiment with BT-549 breast. The growth with MDA-MB-435 melanoma was -40.1% (active); in the experiment on SW-620 colon, 22.4%; in the experiment with MCF7 breast, 8.44% (active); in the experiment with HCT-116 colon it was 16.8%; in the experiment with HCC-2998 colon, 66.6%; in the experiment on KM12 colon it was 28.9%.

Take `CCCC(C)c1cc(Cc2cc(Cl)cc(Cl)c2O)c(O)c(Cc2cc(Cl)cc(Cl)c2O)c1` (configuration not stated): the growth in the experiment on SR leukemia was 5.98% (active); in the experiment on RPMI-8226 leukemia it was -2.65% (active); with OVCAR-8 ovarian it was 15%; in the experiment with OVCAR-5 ovarian it was 33.8%; with OVCAR-4 ovarian, 22%; with SK-OV-3 ovarian it was 14.6%. The growth in the experiment on IGROV1 ovarian is 28.1%; in the experiment with OVCAR-3 ovarian, 16.2%; in the experiment on HS 578T breast, 1.09% (active); with NCI/ADR-RES ovarian, 2.52% (active); in the experiment with T-47D breast it was 6.27% (active); with BT-549 breast, -14.9% (active). The growth was 7.24% (active) in the experiment on MDA-MB-435 melanoma; 12.9% with SW-620 colon; 4.88% (active) in the experiment on MCF7 breast; 4.58% (active) with HCT-116 colon; 8.08% (active) in the experiment with HCC-2998 colon; 9.12% (active) in the experiment on KM12 colon.

`CCN(CCO)CCNc1ccc(C)c2sc3cc(OC)ccc3c(=O)c12`: the growth was -3.46% (active) in the experiment with SR leukemia; 65.3% with RPMI-8226 leukemia; 62.7% in the experiment on OVCAR-8 ovarian; 82.7% in the experiment with OVCAR-5 ovarian; 84.7% with OVCAR-4 ovarian; 88.7% in the experiment with SK-OV-3 ovarian. The growth in the experiment with IGROV1 ovarian is 66.5%; with OVCAR-3 ovarian, 90.6%; in the experiment with HS 578T breast, 84.2%; in the experiment on NCI/ADR-RES ovarian, 64.1%; with T-47D breast, 90.1%; in the experiment on BT-549 breast it was 88.7%. The growth in the experiment on MDA-MB-435 melanoma was 86.2%; in the experiment on SW-620 colon, 38.4%; in the experiment on MCF7 breast it was 52.6%; in the experiment with HCT-116 colon, 20.5%; in the experiment on HCC-2998 colon, 64.5%; in the experiment on KM12 colon, 69.2%.

On to `OCC(O)C(O)CC1SCCS1` (configuration not stated), for which the growth in the experiment with SR leukemia was 103%; in the experiment with RPMI-8226 leukemia, 122%; with OVCAR-8 ovarian it was 96.3%; in the experiment with OVCAR-5 ovarian it was 106%; with OVCAR-4 ovarian, 112%; with SK-OV-3 ovarian, 103%. In addition, the growth is 107% with IGROV1 ovarian; 101% in the experiment on OVCAR-3 ovarian; 106% in the experiment on HS 578T breast; 102% in the experiment on NCI/ADR-RES ovarian; 97.1% in the experiment on T-47D breast; 102% in the experiment with BT-549 breast. The growth in the experiment with MDA-MB-435 melanoma was 105%; with SW-620 colon, 99.7%; in the experiment with MCF7 breast it was 103%; in the experiment on HCT-116 colon it was 104%; in the experiment with HCC-2998 colon it was 108%; in the experiment with KM12 colon, 103%.

In the case of `COC(=O)CC(=O)C(=O)OC`, the growth in the experiment with SR leukemia is 93.1%; in the experiment on RPMI-8226 leukemia it was 101%; with OVCAR-8 ovarian it was 105%; in the experiment with OVCAR-5 ovarian, 108%; in the experiment with OVCAR-4 ovarian it was 108%; in the experiment with SK-OV-3 ovarian it was 106%. Besides, the growth with IGROV1 ovarian was 108%; with OVCAR-3 ovarian, 106%; with HS 578T breast, 105%; with NCI/ADR-RES ovarian, 106%; in the experiment with T-47D breast, 99.9%; in the experiment with BT-549 breast, 101%. The growth in the experiment with MDA-MB-435 melanoma is 120%; with SW-620 colon, 104%; with MCF7 breast it was 97.6%; in the experiment with HCT-116 colon, 93.4%; with HCC-2998 colon, 104%; in the experiment with KM12 colon it was 106%.

As to `CCOC(=O)C1=NN(c2ccccc2)C2=NC(=O)/C(=C\c3cn(-c4ccccc4)nc3-c3cc4ccccc4o3)C(=O)N12`, the growth with SR leukemia is 98%; with RPMI-8226 leukemia it was 83%; with OVCAR-8 ovarian, 100%; with OVCAR-5 ovarian, 106%; in the experiment with OVCAR-4 ovarian it was 103%; in the experiment with SK-OV-3 ovarian it was 97.6%. Further, the growth with IGROV1 ovarian is 89.1%; in the experiment on OVCAR-3 ovarian, 103%; in the experiment on HS 578T breast, 97.9%; in the experiment on NCI/ADR-RES ovarian, 106%; in the experiment with T-47D breast, 86.6%; in the experiment on BT-549 breast, 97.4%. The growth with MDA-MB-435 melanoma was 108%; with SW-620 colon it was 91.9%; in the experiment on MCF7 breast, 75.6%; in the experiment on HCT-116 colon, 89.1%; in the experiment with HCC-2998 colon it was 101%; in the experiment on KM12 colon, 97.5%.

For the molecule `c1ccc(-c2cn3ccnc3c(-c3ccc4ncn(C5CCCCC5)c4c3)n2)cc1`, the growth was 40.2% with SR leukemia; 14.3% with RPMI-8226 leukemia; 36.1% in the experiment with OVCAR-8 ovarian; 92.1% with OVCAR-5 ovarian; 65.5% in the experiment on OVCAR-4 ovarian; 92.5% in the experiment with SK-OV-3 ovarian. Also, the growth with IGROV1 ovarian is 88%; with OVCAR-3 ovarian, 58.2%; in the experiment with HS 578T breast, 76.2%; with NCI/ADR-RES ovarian, 49.5%; with T-47D breast, -11.1% (active); in the experiment with BT-549 breast it was 42.9%. Further, the growth with MDA-MB-435 melanoma was 71.3%; with SW-620 colon, 90.9%; with MCF7 breast, 62%; in the experiment with HCT-116 colon, 40.5%; with HCC-2998 colon, 103%; with KM12 colon it was 51%.

With `O=C(/C=C/c1c[nH]c2ccccc12)c1cc2ccccc2o1`, the growth was 41.1% in the experiment with SR leukemia; 60.1% in the experiment on RPMI-8226 leukemia; 99.3% in the experiment on OVCAR-8 ovarian; 101% in the experiment with OVCAR-5 ovarian; 101% in the experiment with OVCAR-4 ovarian; 103% with SK-OV-3 ovarian. The growth is 88.2% with IGROV1 ovarian; 93.3% in the experiment with OVCAR-3 ovarian; 100% with HS 578T breast; 99.9% in the experiment with NCI/ADR-RES ovarian; 82.8% in the experiment on T-47D breast; 79.6% with BT-549 breast. The growth in the experiment with MDA-MB-435 melanoma is 92.1%; in the experiment on SW-620 colon, 95.2%; in the experiment on MCF7 breast, 65.9%; in the experiment on HCT-116 colon it was 62%; in the experiment with HCC-2998 colon it was 105%; in the experiment on KM12 colon, 75.7%.
